# Assay outcomes from PubChem BioAssay.
# SMN2 splice up: enhancers of SMN2 splice variant expression. HEK293 SMN2-luciferase splicing reporter, luminescence, 30-36 h. hit rate 2.8% among 210,000. Potency, µM (top dose mostly 46.1 µM), actives largely listed as activators; also: nearly all actives have a fitted effect of over 55% in size
#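 HEK293 cells carry an SMN2 minigene-luciferase reporter in which exon 7 inclusion puts luciferase in frame. Cells were seeded at 2000 cells/well, attached for 10-12 hours, then exposed to compounds for 30-36 hours at 37C before ONE-Glo luminescence.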
# FLuc modulator: counter-screen for miR-21 project: firefly luciferase inhibitors or activators; P08659; purified FLuc, Km substrates, luminescence inhibition; Potency, µM (top dose mostly 57.5 µM), usual class: inhibitors; hit rate 6.9% among 360,000; also: nearly all actives have a fitted effect of over 55% in size
# Target sequence (P08659 whole entry, looked up): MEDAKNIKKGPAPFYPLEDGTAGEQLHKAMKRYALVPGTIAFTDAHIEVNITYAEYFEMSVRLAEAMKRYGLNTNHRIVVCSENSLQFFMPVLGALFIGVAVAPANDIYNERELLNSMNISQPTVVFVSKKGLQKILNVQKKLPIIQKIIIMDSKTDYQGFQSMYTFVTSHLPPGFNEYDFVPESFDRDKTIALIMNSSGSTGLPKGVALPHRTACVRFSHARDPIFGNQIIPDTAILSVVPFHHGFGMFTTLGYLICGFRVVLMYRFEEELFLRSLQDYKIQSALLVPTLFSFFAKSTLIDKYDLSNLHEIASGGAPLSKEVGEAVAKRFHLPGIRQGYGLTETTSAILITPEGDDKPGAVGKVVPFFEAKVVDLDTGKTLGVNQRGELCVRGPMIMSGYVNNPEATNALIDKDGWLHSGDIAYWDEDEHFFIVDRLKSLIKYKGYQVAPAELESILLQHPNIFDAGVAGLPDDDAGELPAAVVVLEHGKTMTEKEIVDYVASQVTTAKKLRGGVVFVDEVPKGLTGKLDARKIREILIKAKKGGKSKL
#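 Purified P. pyralis luciferase (10nM final) with 10uM D-luciferin and 10uM ATP (Km levels) in 50mM Tris acetate pH 7.5, 10mM Mg acetate, 0.01% Tween-20, 0.05% BSA; qHTS 6-point titration, ~60 µM downward; luminescence read.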
# Rab9 prom act: Rab9 promoter activation; Huh7 Rab9 promoter-luciferase reporter, luminescence, 24 h; hit rate 2.8% among 320,000; Potency, µM (top dose mostly 9.22 µM), hits mostly activators; AID 485297; also: nearly all actives have a fitted effect of over 60% in size
#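 Huh7 cells stably carrying a Rab9 promoter-luciferase reporter, 1500 cells per well in OP-MEM I with 10% FBS, treated with compound 24 hours at 37C. Luciferase activity read by luminescence after 10 minutes with Amplite reagent.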
# ELG1 genotox: induces genotoxicity in HEK293T cells with luciferase-tagged ELG1 | AID 504466 | hit rate 1.3% among 330,000 | Potency, µM (doses to about 46 µM), usual class: activators | HEK293T ELG1-luciferase reporter, luminescence, 16 h; also: nearly all actives have a fitted effect of over 60% in size
#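 Reporter readout depends on ELG1 protein level, which increases with genetic stress. After 16 hr compound exposure at 37 °C, luciferase activity was quantified using ONE-Glo.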
# NPC1 prom act: activators of NPC1 promoter. hit rate 2.4% among 320,000. Huh7 NPC1 promoter luciferase reporter, 24 h. Potency, µM (top dose mostly 9.22 µM), hits mostly activators; also: nearly all actives have a fitted effect of over 60% in size
#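 Compounds in DMSO were transferred onto Huh7 NPC1-luciferase reporter cells pre-incubated 2 h; after 24 h at 37 °C, Amplite reagent was dispensed and luminescence recorded 10 min later.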
# A number is an active result; 0 = inactive; ? = inconclusive; - = not tested or not shown; [ ] = another dose, or the depositor's remark. An excerpt weighted towards active compounds, which were near 7.5% of everything screened. Calls follow the shape of the dose curve; as a rule, active = well fitted curve in the direction sought with a large enough effect; inconclusive = small, poorly fitted or top-dose-only effect, or another doubt; inactive = no such curve, though single readings can be large; an effect the other way counts as inactive or inconclusive.
SMILES,SMN2 splice up,FLuc modulator,Rab9 prom act,ELG1 genotox,NPC1 prom act
Cc1nc(/N=C\N(C)C)sc1C(=O)Nc1ccccc1,0,0,0,?,0
COc1ccc2c(c1)C(=O)[C@H](OC(=O)Nc1ccc(OC(F)F)cc1)[C@@H](c1ccc(OC)c(Br)c1)O2,0,-,-,-,-
Cn1c(NCc2cccs2)nc2ccccc21,11µM,?,?,23µM,0
Cc1cc(C)c2c(n1)sc1c(=O)n(CC(=O)c3ccccc3)cnc12,-,11µM,?,?,?
COC(=O)[C@@H]1[C@@H](C)N(CCc2cc(OC)c(OC)c(OC)c2)C(=O)N[C@H]1c1ccccc1,0[9.22 µM],-,-,-,-
CC(C)CNC(=O)COC(=O)c1ccccc1SCC(=O)NCC(C)C,0,0,0,0,0
CSCC[C@H](NC(=O)Cc1c(C)c2c(cc(C)c3c(C)coc32)oc1=O)C(=O)O,-,19µM,0,0,0
Cc1ccc(S(=O)(=O)N2CCOCC2)cc1NC(=O)COC(=O)CNC(=O)c1ccc(Cl)cc1Cl,-,0,0,0,0
COc1cc(NC(=O)c2ccc(Cl)cc2)c(OC)cc1Cl,0,?,0,0,0
CC(=O)NS(=O)(=O)c1ccc(NC(=O)c2cc(-c3cccs3)nc3ccccc23)cc1,0,?,0,0,0
COc1cc(SC)ccc1C(=O)NC(C)C,0,0,0,0,0
O=C1CN(C(=O)c2ccc(Cl)c(S(=O)(=O)N3CCc4ccccc43)c2)c2ccccc2N1,-,0,0,0,0
O=C1N=C(N2CCCC2)CN1c1ccccc1,0,0,0,0,0
Fc1cccc(CSc2nc3ccncc3[nH]2)c1,11.2µM,?,?,0,0
O=C(c1ccc(-c2ccc([N+](=O)[O-])cc2)o1)N1CCCCC1,?,6.7µM,1µM,?,4µM
COc1cccc2c1C(=O)c1ccc3ccccc3c1C2=O,15.8µM,1.9µM,?,12.6µM,0
c1ccc(-c2csc(N3CCCCCC3)n2)cc1,?,15.1µM,0,18.4µM,0
COc1ccc2nc(NC(=O)CCn3cccc3)sc2c1,0,0,0,0,?
Cn1cnc([N+](=O)[O-])c1[Se]c1nc(N)nc2c1ncn2[C@@H]1O[C@@H](CO)[C@H](O)[C@@H]1O,0[9.22 µM],-,-,-,-
CC(C)c1cc(C(=O)Nc2cccc(Cl)c2)no1,11µM,0.95µM,0.89µM,?,0.89µM
COc1cccc(-c2nccc(NCc3cccc(C)c3)n2)c1,11µM,-,-,-,-
CCN(C(=O)c1cc2c(=O)oc3ccc(C)cc3c2s1)c1ccccc1F,0,0,-,-,-
NC(=O)c1c(NC(=O)c2cccnc2)sc2c1CCCCC2,-,1.7µM,2.5µM,?,2.2µM
O=C(NNC(=O)C1CC2CCC1C2)c1sc2ccccc2c1Cl (configuration not stated),22µM,24µM,?,0,?
Cc1ccc(C(=O)CSc2ccc(-c3ccccc3)nn2)cc1,0,?,0,0,0
SMILES,SMN2 splice up,FLuc modulator,Rab9 prom act,ELG1 genotox,NPC1 prom act
O=c1ccnc(S/C=C/c2ccccc2)[nH]1,0,19µM,0,0,?
Nn1c(SCC(=O)Nc2cccc(Br)c2)nnc1C1CC1,-,-,-,0,-
CCOC(=O)N1CCN(c2ccc(S(=O)(=O)N(Cc3ccccc3)Cc3ccccc3)cn2)CC1,0,0,0,12µM,0
N#Cc1c(NC(=O)CSc2ncn[nH]2)sc2c1CCCC2,0,8.5µM,0,0,0
CCOc1ccc(C(=O)NCC(=O)OCC(=O)Nc2ccccc2OCC)cc1,0,24µM,0,0,0
CN(C)C(=O)CSc1nnc(CCN)o1,0,0,0,0,0
Cc1cc(C(=O)COC(=O)c2n[nH]c3ccccc23)c(C)n1C,2.8µM,1.3µM,0.5µM,1.2µM,2.8µM
O=C(c1ccccc1)N1CCSc2sccc2C1=O,0,24µM,?,0,?
Cc1ccc(C#N)c(SCC(=O)Nc2nccs2)n1,1.8µM,0,0.45µM,1.8µM,0.79µM
Oc1ccccc1/C=N/[n+]1ccccc1,-,0,0,0,0
CCCOc1ccc(N2C(=O)C/C(=C\c3ccccc3)C2=O)cc1,-,0,0,0,0
Cc1nc2ccc(NC(=O)c3cc([N+](=O)[O-])cc([N+](=O)[O-])c3Cl)cc2s1,0,12µM,0,?,0
Cc1cccc(CCN(CC(=O)NCc2ccc(F)cc2)C(=O)c2csnn2)c1,-,0,0,0,0
CC1CCc2c(sc(NC(=O)CSc3ncn[nH]3)c2C#N)C1 (configuration not stated),-,11µM,0,0,0
CCn1nnc2sc3c(c2c1=O)CCC(C)C3 (configuration not stated),0,13.5µM,?,0,?
O=C(CSc1nc2ccccc2c(=O)[nH]1)Nc1ccccc1C(F)(F)F,-,0,0,0,0
Cc1cc(/C=C2\SC(=O)N(C)C2=O)c(C)n1-c1ccc(S(N)(=O)=O)cc1,-,0,0,0,0
Cc1ccc(CN(C(=O)COc2cccc(C)c2C)C2CCS(=O)(=O)C2)o1 (configuration not stated),-,0,0,0,0
CCOC(=O)Nc1sc2c(c1C#N)CCCC2,0,15µM,4µM,15µM,?
COc1ccc(NC(=O)c2ccc3ccccc3c2)cc1,-,0.85µM,0.71µM,2.3µM,0.71µM
N#CC1(NC(=O)COc2cccnc2[N+](=O)[O-])CCCCC1,-,0,0,0,0
C[C@@H]1OC(Nc2ccc(N=Nc3ccccc3)cc2)[C@H](O)[C@H](O)[C@H]1O (some centres not stated),-,24µM,?,0,?
O=C(c1cc2c(s1)-c1ccccc1OC2)N1CCc2ccccc2C1,20µM,?,0,0,0
CCn1cc(C(=O)O)c(=O)c2cc(F)c(N3CCN(S(=O)(=O)c4ccc(NC(=O)OC)cc4)CC3)cc21,0,0,0,0,0
Cc1ccc(NC(=O)c2cccc(NC(=O)CCC(=O)O)c2)cc1C,0,8.49µM,0,0,0
SMILES,SMN2 splice up,FLuc modulator,Rab9 prom act,ELG1 genotox,NPC1 prom act
COc1cccc(C(=O)CSc2nnc(-c3cccs3)o2)c1,0,0,0,0,0
Cc1cc(C)c(C(=O)CSc2nc3ccccc3c(=O)[nH]2)cc1C,0,0,0,0,0
Oc1cccc(Nc2ncnc3c2oc2ccccc23)c1,-,8.5µM,?,13µM,3.5µM
Cc1cc(C)c2nc3c(c([C@H](O)C4CCCCN4)c2c1)CC/C3=C/c1ccc(Cl)cc1 (some centres not stated),0[9.22 µM],-,-,-,-
Clc1cccc(Cl)c1/C=C/c1nc2ccccc2[nH]1,11µM,0.67µM,4.5µM,?,3.5µM
COc1ccc(-n2nc(C(=O)NCC(=O)NCCC3=CCCCC3)c3ccccc3c2=O)cc1,-,0,0,0,0
O=C(CCCc1ccccc1)c1ccc2c(c1)OCCO2,0,0.076µM,0,?,0
CC(C)(C)c1ccc(S(=O)(=O)NNC(=O)c2cc3ccccc3[nH]2)cc1,-,13µM,0,?,0
Cc1cc(C)c(-c2nc3ccccc3s2)[nH]1,-,4.8µM,0,?,0
CC(C)NC(=O)CN(Cc1ccc(F)cc1)C(=O)CCC(=O)Nc1ccccn1,-,0,0,0,0
Fc1ccc(-n2ncc3c(N4CCC(Cc5ccccc5)CC4)ncnc32)cc1,-,0,-,-,-
O=C(CN(Cc1ccc(F)cc1)S(=O)(=O)c1ccc(S(=O)(=O)N2CCOCC2)cc1)Nc1ccccc1,0,0,0,0,0
O=c1c2ccccc2oc2nc(-c3ccco3)n(-c3ccccc3)c(=O)c12,12.6µM,0,?,0,?
